Screens (PubChem)
Most compounds without a hit are left out; they make up all but 6.2% or so of the library.
Marburg entry inh = blocks Marburg virus binding to or entry into cells. 300,000 compounds, 1.8% hits. Marburg virus pseudotyped entry inhibition, cell reporter. Potency, µM (highest dose often 37.8 µM), inactives show top-dose activity change, negative = inhibition, actives largely listed as inhibitors; calls by dose curve; tested in HEK293 cells; also: potency is read from the fitted curve at half-maximal effect
FMDV antiviral = antivirals against foot and mouth disease virus; FMDV antiviral cell-based qHTS; Potency, µM (highest dose often 57.9 µM), for the others: at the top dose activity change, negative = inhibition, most hits filed as inhibitors; 410,000 compounds, 1.2% hits; calls by dose curve; tested in HEK293T cells; also: read-out not given here; potency is read from the fitted curve at half-maximal effect; nearly all actives have a fitted effect of over 45% in size
HCMV antiviral = blocks human cytomegalovirus replication | HFF cells, HCMV-luciferase reporter, 72 h; hits give low values | activity change, negative = inhibition, % at 57.5 µM | 410,000 compounds, 4.5% hits | AID 1259415; in the data active = activity change below about -60%; inconclusive = no clear call, values can overlap the other calls; inactive = above about -39%
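Screen run at 2 compound doses on HFFs infected with reporter HCMV, MOI 1 PFU/cell. Luciferase activity from cell lysates at 72 h post infection gave inhibition relative to buffer-only and Salinomycin wells.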
LASV entry inh = Lassa virus entry inhibition. Lassa virus pseudotype entry inhibition, cell reporter. Potency, µM (titrated, usually from 37.9 µM), inactives show at the top dose activity change, negative = inhibition, usual class: inhibitors. 300,000 compounds, 1.2% hits; calls by dose curve; tested in HEK293 cells; also: potency is read from the fitted curve at half-maximal effect; nearly all actives have a fitted effect of over 50% in size
* marks the source's active call; other numbers are inactive results; ? = inconclusive; . = no result shown; [ ] = remark or other dose. % is scaled to controls: 0 for no effect and ±100 for the full control effect.

SMILES | Marburg entry inh | FMDV antiviral | HCMV antiviral | LASV entry inh
Cc1ccc(OC(=O)CN2C(=O)c3ccccc3C2=O)cc1C | 20%[46.1 µM] | -12% | -61* | 24%[46.1 µM]
Cc1cccc(N(C)S(=O)(=O)c2ccc(-c3cnc(C4CC4)o3)cc2)c1 | . | ? | -98* | .
CCCCc1oc2ccc(NS(C)(=O)=O)cc2c1C(=O)c1ccc(OCCCN(CCCC)CCCC)cc1 | . | . | -82* | .
CNC(=S)Nc1ccc(-c2nc3ccc(C)cc3s2)cc1 | ? | -29% | 88 | ?
COc1cccc(/C=C2\SC(=O)N(CCC(=O)N3CCC(C(=O)O)CC3)C2=O)c1 | . | 1% | -14 | .
C=CCN1C(c2ccc(Br)cc2)=CS/C1=C(\C#N)c1nnc(N2CCOCC2)n1-c1ccccc1 | ? | ? | -8 | ?
CCOc1ccc(C(=O)Nc2ccccc2-c2ccccc2)cc1Cl | -30% | -28% | -25 | -18%
CCCC[C@@H](C=O)NC(=O)[C@H](CC(C)C)NC(=O)[C@H](CC(C)C)NC(C)=O | . | -14% | . | .
CC(=O)N/C(=N\c1nc(C)cc(C)n1)Nc1ccc(NC(C)=O)cc1 | -20%[46.1 µM] | . | . | .
CCN(c1ccc(C)cc1C)S(=O)(=O)c1nnc(NC(=O)C(C)(C)C)s1 | ? | -26% | 33 | ?
C[C@@H]1COc2cc(N3CCCC3)ccc2S(=O)(=O)N1 | . | . | 31 | 7%[46.1 µM]
CCOC(=O)C(O)C1CCc2c([nH]c3ccc(C)cc23)C1=O (stereo not given) | ? | 25% | 29 | 11µM*
Cc1c(O)c(O)cc2c1CC=C1[C@]3(C)CC[C@]4(C)CC[C@@](C)(C(=O)O)CC4[C@]3(C)CC[C@]12C (stereo not given in full) | . | 25µM* | . | .
O=C(NC1=NCCS1)C1COc2ccccc2O1 (stereo not given) | 1µM* | 10µM* | ? | ?
CC1(C)CC(=O)C2=C(C1)N1C(=C(C#N)C2c2ccccc2Cl)N=C(N)c2ccccc21 (stereo not given) | ? | ? | 7 | -25%
COc1cc(NC(=O)C2CCN(S(=O)(=O)c3c(C)noc3/C=C/c3cccs3)CC2)cc(OC)c1 | -14%[46.1 µM] | -18% | -4 | 14%[46.1 µM]
C[C@]12CCC3c4ccc(O)cc4CCC3C1CCC2OC(=O)CCC1CCCC1 (stereo not given in full) | . | -2% | . | .
CCOC(=O)c1c(C)[nH]c(C)c1S(=O)(=O)N1CCCC(C(=O)Nc2ccccc2OCC)C1 (stereo not given) | . | 19% | -9 | -2%[46.1 µM]
C/C(=N\Nc1cc(N2CCCCC2)nc(C)n1)c1ccc(Br)cc1 | . | ? | -67* | .
CCOc1ccc(NC(=O)CC2C(=O)N(c3ccccc3)C(=O)N2Cc2cccc(OC)c2)cc1 (stereo not given) | . | 13% | -10 | 0%[46.1 µM]
CCOc1ccc(Br)cc1CNCCN1CCOCC1 | ? | -20% | 8 | 1%
COC(=O)CNc1nc(C2CC2)nc2c1nnn2Cc1ccccc1Cl | -11% | -21% | 19 | 6%
CC(N)CCCC(C)(C)O (stereo not given) | . | -7% | . | .
O=C(Nc1ccccn1)c1onc2c1CCCC2 | ? | 14µM* | ? | 7.3µM*
CN(C)c1ccc(C=c2c3cc([N+](=O)[O-])ccc3n3c2cc(-c2ccccc2)[n+]3C)cc1 | ? | 32µM* | -100* | 8.9µM*
SMILES | Marburg entry inh | FMDV antiviral | HCMV antiviral | LASV entry inh
Oc1ccc(C[C@H]2CNC(=S)N2CC2CCCN2C[C@H](Cc2ccccc2)N2C[C@H](Cc3ccc(O)cc3)N(CC3CCCCCC3)C2=S)cc1 (stereo not given in full) | . | ? | -63* | .
Cc1cccc(Nc2nc(N)nc(N)c2S(=O)(=O)c2ccccc2)c1 | ? | -11% | -103* | -22%[46.1 µM]
Cc1nn(C)cc1/C=N/NC(=S)Nc1ccccc1 | 7.3µM* | 2% | 21 | -12%
O=S(=O)(c1ccc(Cl)s1)N1CCN(C/C=C/c2ccccc2)CC1 | ? | -30% | -40 | 23µM*
Cc1cc(C)nc(Sc2nc(Cl)nc(N(c3ccccc3)c3ccccc3)n2)n1 | ? | 35µM* | 90 | -9%
Cc1cc(/C=C2\SC(=S)N(Cc3ccco3)C2=O)c(C)n1-c1ccccc1 | ? | 0% | -67* | ?
CC(=O)N1c2ccc(S(=O)(=O)NCCC(=O)NCCc3ccc(Cl)cc3)cc2CC1C (stereo not given) | . | -26% | -61* | .
O=C(NN=C1C[C@@H](O)[C@H](O)[C@H]2[C@@H]3C(=O)N(C[C@@H]4CCCO4)C(=O)[C@@H]3CC[C@@H]12)OCc1ccccc1 | -5%[14.2 µM] | . | . | ?
CC(C)CN1CCNC(=O)C1CC(=O)NCCc1ccc(C(F)(F)F)cc1 (stereo not given) | -10%[46.1 µM] | 8% | -101* | -9%[46.1 µM]
Cc1ccccc1Nc1c(-c2ccsc2)nc2c(C)cccn12 | 6%[46.1 µM] | ? | -84* | 4%[46.1 µM]
CC(C)c1onc(-c2c(Cl)cccc2Cl)c1COc1ccc(/C=C/c2cccc(C(=O)O)c2)c(Cl)c1 | . | -18% | . | .
O=C(Cn1ncc2c3ccccc3n(Cc3cccc(Cl)c3)c2c1=O)NCCC1=CCCCC1 | 24%[46.1 µM] | -2% | 7 | 13%[46.1 µM]
Cc1ccc(CCNC(=O)c2cc3c(=O)n(C)c4ccccc4c3n2C)cc1 | 4%[46.1 µM] | -20% | -16 | -23%[46.1 µM]
O=S1(=O)CC(N2CC=CC2)CN1Cc1cn(Cc2cccc(Cl)c2)nn1 (stereo not given) | . | -10% | 16 | .
CCC1C(=O)NCCN1Cc1ccc2c(c1)CN(Cc1ccc(OC)c(OC)c1)CCO2 (stereo not given) | . | -17% | . | .
Cn1nc(-c2ccccn2)nc2c(=O)n(C)c(=O)nc1-2 | . | 1.3µM* | -101* | .
CCN(CC)CC#CCC(O)(c1ccccc1)c1ccccc1 | ? | -16% | -2 | -28%
CC(NC(=O)c1cc(F)ccc1F)c1nnc2n1CCN(Cc1cccs1)CC2 (stereo not given) | . | 1% | . | .
Clc1ccccc1-c1nc(NC2CCNCC2)c2ccccc2n1 | . | -24% | . | .
COc1cccc(CN(Cc2ccco2)c2cnc(S(C)(=O)=O)nc2C(=O)Nc2cccc(Cl)c2C)c1 | ? | -19% | -14 | -7%[46.1 µM]
CCOc1ccc(S(=O)(=O)Nc2nc3ccccc3nc2Cl)cc1 | . | -15% | -34 | .
C(=CCSc1ccccn1)CSc1ccccn1 | . | . | 6 | .
CN(C)c1ccc(-c2ccnc3c2CC(C)(C(=O)Nc2cccc(Oc4ccccc4)c2)O3)cc1 (stereo not given) | . | -2% | 5 | .
O=C(CSc1nnc(-c2c[nH]c3ccccc23)o1)N1CCCCC1 | ? | . | 5 | -15%
CNc1nnc(-c2cc3cc(Cl)ccc3oc2=O)s1 | 1% | 45% | 71 | ?
SMILES | Marburg entry inh | FMDV antiviral | HCMV antiviral | LASV entry inh
CSc1ccccc1NC(=O)c1cc(-c2cccnc2)nc2ccc(Br)cc12 | ? | -18% | -73* | ?
CCOc1ccccc1NC(=O)CCCc1nc2ccccc2c(=O)[nH]1 | 16% | 3% | -87* | 3%
O=C(NCC1CCC2(CCN(Cc3ccc4ncccc4c3)CC2)O1)C1CCCO1 (stereo not given) | . | -4% | . | .
O=C(CN1CCC(c2nc3ccccc3s2)CC1)NCc1cccs1 | ? | 16µM* | -94* | ?
COc1ccc(NC(=O)c2cccc(S(=O)(=O)Nc3ccc(Br)cc3)c2)cn1 | ? | -15% | -90* | ?
CCOc1ccc(S(=O)(=O)N(C)CCO)cc1-c1nc2c(C(C)(C)C)nn(C)c2c(=O)[nH]1 | -31% | 0% | -13 | 2.8µM*
CC(=O)N1c2c(cc(Br)cc2S(=O)(=O)N2CCN(c3cc(C)ccc3C)CC2)CC1C (stereo not given) | -14%[46.1 µM] | 0% | -33 | ?
CCCCCCN1CC(O)=C(c2ccccc2)C1=N | -2% | 4% | -5 | -1%
COc1ccc(/C=N/NC(=O)c2ccc(CSc3nc(C)cc(C)n3)cc2)cc1O | -23% | ? | -66* | -3%
